Rows were chosen to be rich in hits. Some 4.7% of all compounds tested hit in one or more screens of this group.
TRHR enhancer: allosteric enhancers of human TRH receptor; P34981; TRHR cells, fluo-8 calcium fluorescence, EC20 TRH enhancement; enhancement, % at 2 µM; hit rate 0.66% among 360,000; in the data active = enhancement above about 30%
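Enhancer read-out: after compound pinning and an initial kinetic agonist-mode read, an EC20 of TRH (10 nM final) was injected and fluo-8 calcium signal (Ex 480/Em 530) followed at 1 s/cycle for 100 cycles in TRHR-expressing cells.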
TRHR agonist: agonists of human TRH receptor; hit rate 0.18% among 360,000; P34981; TRHR cells, calcium flux fluo-8, FDSS agonist mode; activation, % at 2 µM
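In this calcium-flux screen, cells bearing human TRHR are dye-loaded with fluo-8, baselined for 10 cycles, then exposed to library compounds; positive kinetic calcium responses during the agonist phase mark hits, with TRH as control.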
D1 PAM: enhances dopamine response at the human D1 receptor; HEK293 TREx D1 cells, calcium flux, dopamine EC20 potentiation; potentiation, % at 10 µM; hit rate 0.036% among 360,000; in the data active = potentiation above about 30%
Target sequence (P21728 whole entry, looked up): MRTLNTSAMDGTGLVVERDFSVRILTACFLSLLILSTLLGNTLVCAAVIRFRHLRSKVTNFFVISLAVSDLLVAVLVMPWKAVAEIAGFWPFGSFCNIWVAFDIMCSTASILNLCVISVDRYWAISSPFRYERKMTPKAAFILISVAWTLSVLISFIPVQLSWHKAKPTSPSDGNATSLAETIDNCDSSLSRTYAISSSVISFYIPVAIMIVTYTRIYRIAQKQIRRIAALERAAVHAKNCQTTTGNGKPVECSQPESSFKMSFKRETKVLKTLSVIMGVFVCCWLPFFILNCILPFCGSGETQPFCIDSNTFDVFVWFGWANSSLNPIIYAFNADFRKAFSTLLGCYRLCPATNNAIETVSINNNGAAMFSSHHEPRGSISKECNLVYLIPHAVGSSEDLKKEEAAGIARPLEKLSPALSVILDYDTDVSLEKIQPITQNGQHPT
D1 ag: human D1 receptor agonism | P21728 | HEK293 T-REx D1 cells, calcium flux, agonist mode | activation, % at 2 µM | hit rate 1% among 360,000 | AID 504660
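Tetracycline-induced HEK293 TREx D1 cells, force-coupled to calcium signalling, were dye-loaded with a no-wash calcium kit. Compound was pin-added after a 10 s baseline. Fluorescence was read kinetically at 1 cycle/s for 180 s, with calcium rises flagged as agonism.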
D1 antagonist: human D1 dopamine receptor antagonism; HEK293 TREx D1 cells, calcium flux, dopamine EC80; stronger effect = lower value; activity change, negative = inhibition, % at 10 µM; hit rate 3.2% among 360,000; AID 504652; in the data active = activity change below about -30%
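Allosteric or orthosteric antagonism assessed as attenuation of the calcium response to EC80 dopamine, added 180 s after compound, in induced HEK293 Trex D1 cells loaded with no-wash calcium dye.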
Of the large screens only hits and unclear results are named; the others gave an inactive call; ! = not active in a repeat. Rule as the data show it, unless noted: active = activation above about 30%; inactive = the rest.

Cc1ccc(NC(=O)Cn2cc(S(=O)(=O)Cc3ccc(F)cc3)c3ccccc32)cc1Cl	none
CCc1ccccc1S(=O)(=O)Cc1ccc(C(=O)NCc2ccc3c(c2)OCO3)o1	D1 antagonist -56
CCOc1ccc(NC(=O)C(C)Oc2ccc(C#N)cc2)cc1S(=O)(=O)N1CCCC1 (configuration not stated)	D1 ag 38
Cc1cc(C)n2c(SCC(=O)NCc3ccco3)nnc2n1	D1 antagonist -59.1
Cc1cccc(NC(=O)c2ccc3c(=O)n4c(nc3c2)CCCCC4)n1	D1 antagonist -37
Cc1ccc(NC(=O)Cn2cc(C(=O)c3ccco3)c3ccccc32)cc1	none
CC(C)(C)c1ccc(SCCc2ccccn2)cc1	none
O=C(CCC1N=C2c3ccccc3N=C(SCC(=O)Nc3ccc(F)cc3)N2C1=O)NCc1cccs1 (configuration not stated)	none
CC(C)C(=O)Nc1ccc(-c2csc(-c3ccccc3)n2)cc1	D1 antagonist -38.0
Fc1ccc(Nc2c(-c3ccco3)nc3ccccn23)cc1	TRHR enhancer 31.1!
Cc1cccc(-n2c(-c3ccco3)nc3c(cnn3-c3ccc(F)cc3)c2=O)c1	none
COCCN(Cc1nc(-c2ccc(-c3ccccc3)cc2)oc1C)C(C)C	none
O=C1/C(=C\c2ccco2)SC(=S)N1C1CCCCC1	D1 PAM 34.5
COc1ccc(NC(=O)Nc2cc(C)ccc2OC)cc1	D1 antagonist -32
O=C(COC(=O)CNC(=O)c1ccccc1F)Nc1cccc(S(=O)(=O)N2CCCCCC2)c1	none
Cc1[nH]c(=O)[nH]c(=O)c1CSCC(=O)OCC(=O)Nc1ccccn1	none
CCCc1nnc(SCC(=O)Nc2ccccc2Cl)n1CC1CCCO1 (configuration not stated)	none
Cc1occc1-c1nnc(SCC(=O)Nc2ccccn2)o1	TRHR enhancer 38.8
CCOc1cc(C#N)c(NC(=O)c2ccc(OC)c(S(=O)(=O)N3CCCCC3)c2)cc1OCC	none
Cc1cc(Br)ccc1SCC(=O)OCC(=O)c1c(N)n(C)c(=O)n(C)c1=O	none
Cc1ccc(-n2ncc3c(NCC(C)C)ncnc32)c(C)c1	D1 antagonist -32.0
CCCc1cc(C(=O)N2CCN(c3ccccc3C)CC2)cs1	D1 antagonist -43
Fc1ccc(C(CCNCc2ccccn2)c2ccc(Cl)cc2)cc1 (configuration not stated)	D1 ag 67
O=C(OCc1nnc(-c2ccccc2)o1)c1cc(S(=O)(=O)N2CCOCC2)c(Cl)cc1Cl	D1 antagonist -34
COc1ccc(/C=C2\CCCc3c2nc2ccccc2c3C(=O)O)cc1OC	TRHR agonist 214.1, D1 ag 236.0, D1 antagonist -34.9
O=C(CSCc1ccc(Cl)cc1)Nc1cccc(C(=O)O)c1	TRHR enhancer 37.6
COc1cccc(C(=O)Nc2cccc(-c3nc4ncccn4c3C)c2)c1	none
Cc1ccc(C)c(-n2c(CCC(=O)O)ccc2-c2ccc(Cl)cc2)c1	D1 antagonist -31.8
O=C(CCn1nc(-c2ccc(Cl)cc2)c2ccccc2c1=O)Nc1ccc(OC(F)(F)F)cc1	none
O=C(Cn1cc(SCc2cccc(F)c2)c2ccccc21)N1CCCC1	none
C=C(C)CSc1nnc2n(N)c(=O)c3ccccc3n12	none
CC1=NN(C(=O)COc2cc(C)ccc2C(C)C)C(O)(c2ccccc2)C1 (configuration not stated)	none
COCCNC(=O)c1cccc(OC2CCN(Cc3ccccc3OC(F)F)CC2)c1	none
O=C(O)CC(CNS(=O)(=O)c1ccccc1)c1ccccc1 (configuration not stated)	D1 antagonist -33
CCN(CC(=O)NCc1cccs1)C(=O)/C=C/c1ccc(OC)cc1OC	none
Fc1ccc(CNC(=S)Nc2ccc(Cl)cc2Cl)cc1	D1 antagonist -37.8
COc1ccccc1N1CCN(Cc2nc(-c3cc(OC)c(OC)c(OC)c3)no2)CC1	none

Screening data from PubChem.
